Sampled rows, rich in hits. Any-hit rate of the full collection: about 4.8%.
SKKanGAS inh = inhibitors of SKKanGAS S. pyogenes growth in kanamycin (SK-promoter or general growth effect); BacTiter-Glo, 6 h; inhibition, % at 7.5 µM; 300,000 tested, 1.3% active;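 active = mean replicate score, as percent of positive control median, at least 50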;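 note: strain carries kanamycin resistance gene driven by streptokinase promoter and grows in 40 µg/ml kanamycin; loss of luminescence reflects streptokinase promoter inhibition or plain growth inhibition; 0% = median of DMSO wells and 100% = positive control at its reference dose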
NALP1 yeast inh = blocks the NALP1 inflammasome reconstituted in yeast; S. cerevisiae NALP1/ASC/caspase-1 growth, X-gal OD620, 72 h; inhibition, % at 10 µM; 280,000 tested, 0.61% active; in the data active = inhibition mostly above about 24%, no sharp cut-off; inactive = mostly below about 32%
tim23-1 inh = growth inhibitors of tim23-1 mutant yeast; S. cerevisiae tim23-1 growth, BacTiter-Glo luminescence, 24 h; inhibition, % at 20 µM; 330,000 tested, 1.3% active; AID 463212;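 active = growth inhibition of the mutant yeast at or above 50%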;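 note: temperature-sensitive mutant grown at 25 °C; plate controls were DMSO-treated mutant yeast for no effect and medium wells lacking yeast for full effect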
TIM10 inh = growth inhibitors of TIM10 yeast strain. S. cerevisiae TIM10 strain growth, BacTiter-Glo luminescence, 24 h. inhibition, % at 10 µM. 330,000 tested, 1.4% active;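 active = inhibition of 40% or more at the single tested concentration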;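 note: wild-type TIM10 isogenic control strain grown at permissive 25 °C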
tim10-1 inh = growth inhibitors of tim10-1 mutant yeast; S. cerevisiae tim10-1 ts strain growth, BacTiter-Glo, 24 h; inhibition, % at 20 µM; 330,000 tested, 2.2% active; AID 463190;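 active = inhibition of at least 40%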;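 note: mutant grown at 25 °C; 0% = DMSO wells with yeast and 100% = wells holding no yeast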
PfHsp90 set2 = inhibits growth of yeast expressing Plasmodium falciparum Hsp90 | S. cerevisiae expressing PfHsp90, BacTiter-Glo ATP, 48 h; yeast lacking PDR1 and PDR3 efflux regulators | inhibition, % at 9.4 µM | 310,000 tested, 0.32% active;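 active = every replicate shows inhibition above about 80%, whatever the replicate mean, limit read from the data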;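 note: 0% = DMSO neutral controls and 100% = 20 µM radicicol positive controls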
The depositor's hits bear a star; nt = no result shown.

SMILES	SKKanGAS inh	NALP1 yeast inh	tim23-1 inh	TIM10 inh	tim10-1 inh	PfHsp90 set2
COCc1nnc(NS(=O)(=O)c2ccc(OC)cc2)s1	nt	nt	nt	nt	nt	-8
Cc1sc(NC(=O)C2C3C=CC(C3)C2C(=O)O)c(C(N)=O)c1-c1ccc(C(C)C)cc1 (stereo not drawn)	53*	10	20	21	22	3
Cc1ccc(/C=C(\C#N)C(=O)NCc2ccco2)o1	0	-3	-1	-7	-12	5
O=[N+]([O-])c1cccc(CSc2nnc(Cc3ccccc3)n2-c2ccc(F)cc2)c1	-1	13	29	30	32	-58
Cn1c(Sc2ccccc2Cl)c(C=O)c2ccccc21	57*	6	35	21	25	-8
Cc1ccc(OC(=S)Nc2ccc(O)cc2)cc1	nt	69*	-3	-4	-5	12
COc1ccc(F)cc1S(=O)(=O)NC1CCCCCC1	4	3	26	34	27	3
Cc1ccc2nc(NC(=O)c3ccccn3)sc2c1	85*	-14	4	7	-9	19
O=C1C=C(c2ccc(-c3ccccc3)cc2)C[C@@H](c2ccc3c(c2)OCO3)C1	nt	nt	10	-6	12	11
C=CCN(C)CC/C=C1\c2ccccc2CSc2ccccc21	2	12	18	10	38	29
CCCn1c(NC(=O)C2CCN(C(=O)c3ccccc3C)CC2)nc2ccccc21	-7	nt	12	6	16	29
CCOC(=O)C1CCN(C(=O)c2cc3c(ccc4ccccc43)o2)CC1	-8	-1	27	-8	27	-4
Cc1ccc(NC(=O)CN2CCOCC2)c(Br)c1	-2	2	3	2	5	-3
CCOc1ccc(NC(=S)NC23CC4CC(CC(C4)C2)C3)cc1	-3	9	-8	-4	-3	32
O=C(CSc1ncn[nH]1)NCc1ccccc1	-4	28*	-5	2	12	9
CCCc1nnc(NC(=O)CN2C(=O)c3ccccc3C2=O)s1	-9	44*	16	0	8	-36
Cc1ccc(S(=O)(=O)NCC(C)n2cncn2)cc1 (stereo not drawn)	4	8	-6	-1	5	3
Cc1ccc(C(=O)c2nocc2C(=O)c2cccs2)cc1	5	25	46	27	13	18
CCNc1nc(NC(C)C)nc(NC(C)(C)C)n1	-8	30*	12	5	4	-2
N/C(=N\OC(=O)c1ccc(Cl)cc1)c1ccn[nH]1	-1	-2	31	31	21	-3
CCC(C)c1ccccc1NC(=O)CN1CCN(C/C=C/c2ccccc2)CC1 (stereo not drawn)	-3	53*	-18	20	19	0
CCCc1nc(SCC(=O)N2CCCCCC2)c2c(=O)n(C)c(=O)n(C)c2n1	50*	20	nt	nt	nt	nt
Cc1cc2nc(/N=C(\N)NC(=O)C(C)C)nc(C)c2cc1C	53*	9	21	33	15	-5
CCN1CCC(C(=O)NC2CCCC2)(N(Cc2cccs2)C(=O)Cn2nnc3ccccc32)CC1	nt	5	nt	nt	nt	nt
CC(C)C(c1nnnn1CCc1ccccc1)N1CCC(C(N)=O)CC1 (stereo not drawn)	2	-3	-2	2	-4	7
O=C(CC1NCCNC1=O)Nc1ccc([N+](=O)[O-])cc1 (stereo not drawn)	-1	32*	6	-16	-8	-17
COc1ccc(C=C2C(=O)c3ccccc3C2=O)cc1O	6	25	40	36	34	-18
Cc1ccccc1NS(=O)(=O)c1cc(C(=O)N2CCCC2)ccc1C	3	39	-2	4	12	-2
